Measurements taken from PubChem BioAssay.
Several values for one entry are separate records, joined by “and”; a condition that tells them apart may be missing. Equal entries are not always repeated. Activity calls are given as the source filed them. Rule as the data show it, unless noted: active = inhibition above about 80%; inactive = the rest.

Columns and labels:
[1] = LFS_MB_P medulloblastoma growth inhibition, cell-based, chromothripsis tumors, cisplatin or BGB combos (AID 1671449); conditions: LFS_MB_P medulloblastoma cells;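 also: cells exposed for 96 hours; 0% = vehicle DMSO and 100% = killing by high DMSO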
[2] = HDN33 neuroblastoma growth inhibition, cell-based, chromothripsis tumors, cisplatin or BGB combos (AID 1671450); conditions: HDN33 neuroblastoma cells, stronger effect = higher value;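 also: cells exposed to compound for four days; 0% = vehicle DMSO and 100% = cell killing by high DMSO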
[3] = ICB984 medulloblastoma cell growth inhibition, synergistic combos for chromothripsis tumors, cisplatin or BGB combos (AID 1671451; call rule not given here;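 also: cells exposed for 96 hours before readout; 0% = vehicle DMSO and 100% = killing by high DMSO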); conditions: ICB984 medulloblastoma cells, drug combinations, stronger effect = higher value
[4] = LFS_MB_1R medulloblastoma cell growth inhibition, synergistic combos for chromothripsis tumors, cisplatin or BGB combos (AID 1671452); conditions: LFS_MB_1R medulloblastoma cells, stronger effect = higher value;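 also: cells exposed for 96 hours before readout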
[5] = HTB85 osteosarcoma cell growth inhibition, synergistic combos for chromothripsis tumors, BGB or cisplatin IC20 combos (AID 1671453); conditions: HTB85 osteosarcoma cells, drug combinations, stronger effect = higher value;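 also: cells exposed for 96 hours before readout; 0% = vehicle DMSO and 100% = high DMSO killing control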
[6] = CRL2098 osteosarcoma cell growth inhibition, synergistic combos for chromothripsis tumors, BGB or cisplatin IC20 combos (AID 1671454); conditions: CRL2098 osteosarcoma cells, drug combinations, stronger effect = higher value;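 also: cells exposed for 96 h before readout; 0% = vehicle DMSO and 100% = killing by high DMSO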
[7] = HD-MB03 medulloblastoma cell growth inhibition, synergistic combos for chromothripsis tumors, BGB or cisplatin IC20 combos (AID 1671455; in the data active = inhibition above about 83%;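 also: 0% = vehicle DMSO and 100% = high DMSO as cytotoxic control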); conditions: HD-MB03 medulloblastoma cells, stronger effect = higher value
[8] = UWB1.289 ovarian carcinoma cell growth inhibition, synergistic combos for chromothripsis tumors, BGB or cisplatin combos (AID 1671456); conditions: UWB1.289 ovarian carcinoma cells, stronger effect = higher value;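 also: cells exposed to compound for four days; 0% = vehicle DMSO and 100% = killing by high DMSO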
[9] = LFS_MB_2R medulloblastoma cell growth inhibition, synergistic combos for chromothripsis tumors, cisplatin combos (AID 1671457); conditions: LFS_MB_2R medulloblastoma cells, stronger effect = higher value;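 also: cells exposed to compound for four days before readout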
[10] = MDA-MB-436 breast carcinoma cell growth inhibition, synergistic combos for chromothripsis tumors, BGB or cisplatin combos (AID 1671458; call rule not given here;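 also: cells exposed for 96 hours; 0% = vehicle DMSO and 100% = killing by high DMSO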); conditions: MDA-MB-436 breast carcinoma growth inhibition, drug combinations, stronger effect = higher value
[11] = UWB1.289_BRCA1 ovarian cancer growth, cell-based, BGB or cisplatin combinations (AID 1671459); conditions: UWB1.289 BRCA1 ovarian carcinoma, drug combinations, stronger effect = higher value
[12] = human astrocyte viability loss, single and combined drugs, cytotoxicity control for chromothriptic childhood tumor combination screen, cell-based, BGB or cisplatin IC20 combos (AID 1671460); conditions: Human astrocytes, drug combinations, stronger effect = higher value;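 also: cells exposed to compounds for 96 hours before viability readout; 0% = vehicle and 100% = killing control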
[13] = growth inhibition of BT084 medulloblastoma cells, cell-based, ICGC_MB145, cisplatin and BGB IC40 combos (AID 1671461); conditions: drug combinations, stronger effect = higher value;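 also: cells exposed to drugs for 96 hours; 0% = vehicle DMSO and 100% = high DMSO full killing control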
[14] = growth inhibition of RCMB18 medulloblastoma cells, cell-based, cisplatin and BGB IC40 combos (AID 1671462); conditions: stronger effect = higher value;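 also: cells exposed to compound for four days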
[15] = growth inhibition of CRL1545 osteosarcoma cells, cell-based, cisplatin and BGB IC20 combos (AID 1671464); conditions: stronger effect = higher value;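 also: cells exposed to compound for 96 hours before readout; 0% = vehicle DMSO and 100% = high DMSO killing control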
[16] = measured here: combination with BGB IC40, at 0.05 µM
[17] = measured here: with BGB IC20 combination, at 0.5 µM
[18] = measured here: with cisplatin IC20 combination, at 0.5 µM
[19] = measured here: combination with cisplatin, at 0.5 µM
[20] = measured here: combination with cisplatin, at 5 µM

**Q.** For `CC(=CC(=O)OCCCCCCCCC(=O)O)CC1OCC(CC2OC2C(C)C(C)O)C(O)C1O` (stereo not drawn), which inhibition ([1]; at 0.5 µM, stronger effect = higher value) is on record?
**A.** The inhibition was -17% (inactive) and -23.9% (inactive).

**Q.** What about the inhibition ([1]; measured here: combination with BGB IC20, at 0.005 µM) of the same compound?
**A.** Its inhibition is -2.94% and -18.6%.

**Q.** And the inhibition ([1]; measured here: combination with BGB IC40, at 0.005 µM)?
**A.** Its inhibition is -25.4% and -12.1%.

**Q.** What about the inhibition [1, 16] of the same compound?
**A.** Its inhibition is -14.3% and -15.6%.

**Q.** What about the inhibition ([1]; measured here: combination with cisplatin, at 0.5 µM, stronger effect = higher value) of the same compound?
**A.** Its inhibition is -17.5% and -24.1%.

**Q.** And the inhibition ([1]; measured here: combination with cisplatin, at 5 µM, stronger effect = higher value)?
**A.** The inhibition was -33.1% and 1.08%.

**Q.** And the inhibition ([2]; BGB combo, at 5 µM)?
**A.** Its inhibition is -14.8% and -17.7%.

**Q.** And the inhibition ([2]; at 0.5 µM)?
**A.** The inhibition was -9.45% (inactive) and -27.8% (inactive).

**Q.** And the inhibition ([2]; cisplatin combo, at 5 µM)?
**A.** The inhibition was 6.33% and -11.4%.

**Q.** What about the inhibition [2, 17] of the same compound?
**A.** The inhibition was -8.51% and -26.5%.

**Q.** And the inhibition [2, 18]?
**A.** The inhibition was -15.9% and -22.8%.

**Q.** And the inhibition ([2]; single agent, at 5 µM)?
**A.** Its inhibition is -7.18% and -31.8%.

**Q.** What about the inhibition ([3]; BGB IC20 combo, at 0.005 µM) of the same compound?
**A.** The inhibition was -1.97% and -19.7%.

**Q.** And the inhibition ([3]; BGB IC40 combo, at 0.005 µM)?
**A.** Its inhibition is -39% and 3.24%.

**Q.** What about the inhibition ([3]; BGB IC40 combo, at 0.05 µM) of the same compound?
**A.** Its inhibition is -33.4% and -9.88%.

**Q.** And the inhibition ([3]; at 0.5 µM)?
**A.** The inhibition was -17% (inactive) and -12.7% (inactive).

**Q.** And the inhibition ([3]; cisplatin combo, at 0.05 µM)?
**A.** The inhibition was -38.6% and -12.9%.

**Q.** And the inhibition ([3]; cisplatin combo, at 0.5 µM)?
**A.** The inhibition was -14.9% and -15.5%.

**Q.** What about the inhibition ([3]; cisplatin combo, at 5 µM) of the same compound?
**A.** The inhibition was -35% and -37.3%.

**Q.** What about the inhibition ([3]; measured here: 5 uM single agent, at 5 µM) of the same compound?
**A.** The inhibition was -25.3% and -26.1%.

**Q.** What about the inhibition ([4]; at 0.5 µM) of the same compound?
**A.** The inhibition was -33.1% (inactive) and -17.5% (inactive).

**Q.** What about the inhibition [4, 16] of the same compound?
**A.** Its inhibition is -28.7% and -19%.

**Q.** What about the inhibition [4, 19] of the same compound?
**A.** The inhibition was -76% and -15.9%.

**Q.** And the inhibition [4, 20]?
**A.** The inhibition was -33.5% and -12.5%.

**Q.** And the inhibition ([5]; at 0.5 µM)?
**A.** Its inhibition is -4.51% (inactive) and -3.63% (inactive).

**Q.** And the inhibition ([5]; measured here: with BGB IC20, at 0.5 µM)?
**A.** Its inhibition is -6.68% and -16.9%.

**Q.** And the inhibition ([5]; measured here: with BGB IC20, at 5 µM)?
**A.** The inhibition was 0.575% and -34.3%.

**Q.** And the inhibition ([5]; measured here: with cisplatin IC20, at 0.5 µM)?
**A.** The inhibition was -18.6% and 8%.

**Q.** And the inhibition ([5]; measured here: with cisplatin IC20, at 5 µM)?
**A.** Its inhibition is -13.7% and -38.9%.

**Q.** And the inhibition ([5]; single agent, at 5 µM)?
**A.** The inhibition was 1.75% and -9.62%.

**Q.** And the inhibition ([6]; at 0.5 µM)?
**A.** Its inhibition is -26.3% (inactive) and -42.8% (inactive).

**Q.** What about the inhibition ([6]; measured here: combination with BGB at IC20, at 0.5 µM) of the same compound?
**A.** The inhibition was -3.72% and -29.5%.

**Q.** What about the inhibition ([6]; measured here: combination with cisplatin at IC20, at 0.5 µM) of the same compound?
**A.** The inhibition was -3.83% and -44%.

**Q.** And the inhibition ([7]; at 0.5 µM)?
**A.** Its inhibition is -5.45% (inactive) and -14.3% (inactive).

**Q.** And the inhibition ([7]; measured here: combo with BGB at IC20, at 0.5 µM)?
**A.** The inhibition was -13% and -2.83%.

**Q.** And the inhibition ([7]; measured here: combo with cisplatin at IC20, at 0.5 µM)?
**A.** The inhibition was -4.76% and -27.9%.

**Q.** And the inhibition ([8]; at 0.5 µM)?
**A.** Its inhibition is -10.9% (inactive) and -9.1% (inactive).

**Q.** And the inhibition ([8]; measured here: inhibition with BGB combination, at 0.05 µM)?
**A.** The inhibition was -7.06% and -24.4%.

**Q.** What about the inhibition ([8]; measured here: inhibition with cisplatin combination, at 0.05 µM) of the same compound?
**A.** Its inhibition is -16.6% and -1.73%.

**Q.** What about the inhibition ([9]; at 0.5 µM) of the same compound?
**A.** The inhibition was -29.1% (inactive) and -8.5% (inactive).

**Q.** And the inhibition [9, 19]?
**A.** The inhibition was -31.2% and -4.9%.

**Q.** What about the inhibition [9, 20] of the same compound?
**A.** The inhibition was -23.6% and -39.7%.

**Q.** What about the inhibition ([10]; at 0.5 µM) of the same compound?
**A.** The inhibition was -14.5% (inactive) and -24.2% (inactive).

**Q.** And the inhibition ([10]; measured here: BGB combination, at 0.5 µM)?
**A.** The inhibition was -14.9% and -16%.

**Q.** What about the inhibition ([10]; measured here: BGB combination, at 5 µM) of the same compound?
**A.** Its inhibition is -17.5% and -14.8%.

**Q.** What about the inhibition ([10]; measured here: cisplatin combination, at 0.5 µM) of the same compound?
**A.** The inhibition was -18.1% and -43.4%.

**Q.** And the inhibition ([10]; measured here: cisplatin combination, at 5 µM)?
**A.** The inhibition was -22.7% and -18.3%.

**Q.** What about the inhibition ([11]; BGB combination, concentration series, at 5 µM) of the same compound?
**A.** The inhibition was 0.308% and -20.1%.

**Q.** What about the inhibition ([11]; at 0.5 µM) of the same compound?
**A.** The inhibition was -2.59% (inactive) and -13% (inactive).

**Q.** What about the inhibition ([11]; cisplatin combination, concentration series, at 5 µM) of the same compound?
**A.** The inhibition was 9.16% and -8.98%.

**Q.** And the inhibition ([12]; at 0.5 µM)?
**A.** Its inhibition is 9.62% (inactive) and -5.3% (inactive).

**Q.** What about the inhibition ([12]; measured here: combo with BGB IC20, at 0.5 µM) of the same compound?
**A.** Its inhibition is 10.3% and 3.21%.

**Q.** And the inhibition ([12]; measured here: combo with cisplatin IC20, at 0.5 µM)?
**A.** Its inhibition is 3.29% and -21.1%.

**Q.** And the inhibition ([13]; at 0.5 µM)?
**A.** The inhibition was -23.1% (inactive) and -16.1% (inactive).

**Q.** And the inhibition ([13]; cisplatin combination, at 0.5 µM)?
**A.** Its inhibition is -23.9% and -16.7%.

**Q.** And the inhibition ([13]; cisplatin combination, at 5 µM)?
**A.** Its inhibition is -18.9% and -3.71%.

**Q.** And the inhibition ([13]; measured here: BGB IC40 combination 0.05 uM, at 0.05 µM)?
**A.** Its inhibition is -21.3% and 12.3%.

**Q.** And the inhibition ([13]; single agent, at 5 µM)?
**A.** The inhibition was -11.4% and -22.4%.

**Q.** What about the inhibition ([14]; at 0.5 µM) of the same compound?
**A.** The inhibition was -6.07% (inactive) and -7.9% (inactive).

**Q.** And the inhibition ([14]; cisplatin combo, at 5 µM)?
**A.** Its inhibition is -30.1% and -5.18%.

**Q.** And the inhibition ([14]; measured here: BGB IC40 combination, at 0.05 µM)?
**A.** The inhibition was 6.38% and -10.7%.

**Q.** What about the inhibition [14, 19] of the same compound?
**A.** Its inhibition is 18.9% and -20.9%.

**Q.** And the inhibition ([14]; single agent, at 5 µM)?
**A.** The inhibition was -45.8% and -19.9%.

**Q.** What about the inhibition ([15]; at 0.5 µM) of the same compound?
**A.** The inhibition was -2.77% (inactive) and -21.4% (inactive).

**Q.** And the inhibition [15, 17]?
**A.** Its inhibition is -13.1% and -9.57%.

**Q.** And the inhibition [15, 18]?
**A.** The inhibition was 2.38% and -30.2%.

**Q.** What about the inhibition ([15]; single agent, at 0.05 µM) of the same compound?
**A.** The inhibition was 22.2% and -47.2%.

**Q.** And the inhibition ([15]; single agent, at 5 µM)?
**A.** Its inhibition is 3.87% and -28.5%.
